# Measured values published in PubChem BioAssay AID1986 (Sanford-Burnham Center for Chemical Genomics, 2009).
# Among all 290,000 compounds or so, about 890 (0.31%) were called active. Cut-off read from the data, not from the text of the source: active = inhibition mostly above about 52% (no sharp cut-off); inactive = mostly below about 76%. What follows is part of a selection rich in actives, with near analogues and random picks from the rest.
# Test: inhibitors of HIV fusion peptide binding, primary screen, biochemical, uHTS, fluorescence dequenching (AID 1986)
# Conditions: cell-free peptide binding, 30 min, stronger effect = higher value
# [1] = measured here: repeat confirmation average inhibition, at 18.6 µM
SMILES,inhibition (at 20 µM),inhibition [1] [%]
O=C(NNC(=S)NC1CCCCC1)c1ccccc1O,3.3% (inactive),
O=C1Nc2ccccc2Oc2cc([N+](=O)[O-])ccc21,13% (inactive),
COc1cccc(NC(=O)N2CCC(NC(=O)C(Cc3ccccc3F)NC(C)=O)CC2)c1 (stereo unspecified),-0.5% (inactive),
CCn1cc(/C=C/c2cc[n+](C)cc2)c2ccccc21,182% (inactive),
COc1ccc(C(=O)NC2CCCCCC2)cc1OC1CCN(C(C)=O)CC1,0% (inactive),
CC1C/C(=C/c2ccco2)C(=O)/C(=C/c2ccco2)C1 (stereo unspecified),61.3% (active),
CCOC(=O)c1c(/N=C/C2=C(O)CCCC2=O)sc2c1CCCC2,-0.2% (inactive),
CN=C(Nc1ccc(C(=O)OC)s1)c1ccc(Cl)cc1,0.5% (inactive),
Cc1c(C(=O)O)sc2nc(/C=C/c3cccc(F)c3)[nH]c(=O)c12,27.7% (inactive),
COc1ccc([N+](=O)[O-])cc1/C=N/NC(=O)/C(=C\c1cccs1)NC(=O)c1ccccc1,-1.3% (inactive),
O=C(Cc1cccs1)N/N=C/C=C/c1ccco1,31.2% (inactive),
CC(=O)Nc1ccc(S(=O)(=O)Nc2nc3ccccc3nc2Nc2ccc(S(N)(=O)=O)cc2)cc1,37.9% (inactive),
Cc1cccc(Nc2nnc(SCC(=O)NCc3cccs3)s2)c1,-0.3% (inactive),
CSc1nc(-c2ccco2)cc(-c2ccccc2)c1C#N,-1.1% (inactive),
O=C(O)CCCN1C(=O)/C(=C/C=C/c2ccco2)SC1=S,55.6% (inactive),27.4
N#C/C(=C/c1ccc(N2CCCCCC2)o1)c1cccc(F)c1,3.6% (inactive),
CCN(CC)CCN(Cc1cc2cc3c(cc2[nH]c1=O)OCCO3)C(=S)NC,2.5% (inactive),
Cn1nc(C(F)(F)F)cc1-c1ccc(S(N)(=O)=O)s1,2.8% (inactive),
O=C1/C(=C\c2ccco2)CCC/C1=C\c1ccco1,69.6% (inactive),3.2
Cc1[nH]c2ccccc2c1C(=O)C(=O)NCCc1c[nH]c2ccccc12,0.7% (inactive),
COc1cc(/C=C(\C#N)c2nc3ccccc3[nH]2)ccc1OC(=O)c1ccco1,61.1% (active),
COC(=O)c1ccc(N2NC(=O)/C(=C/c3cc(OC)c(O)c(OC)c3)C2=O)cc1,138% (inactive),
CC(Oc1ccccc1)C(=O)NNC(=O)c1cccs1 (stereo unspecified),-0.2% (inactive),

SMILES,inhibition (at 20 µM),inhibition [1] [%]
O=C1/C(=C/c2ccco2)CCc2ccccc21,57.7% (active),
O=C(O)Cn1cc(/C=N/NC(=O)c2cc3cc(Br)ccc3o2)c2ccccc21,29.5% (inactive),
CC(C)C[C@@H](COc1ccccc1)N1CCN(C)CCC1=O,1.1% (inactive),
COc1cc(/C=N/NC(=O)c2cccc(S(=O)(=O)N3CCOCC3)c2)cc(OC)c1O,-3.4% (inactive),
N#C/C(=C/c1ccc(N2CCOCC2)o1)C(=O)NC1CCCCC1,80.5% (active),
O=C(CSc1nnc(SCc2ccccc2)s1)N/N=C/C=C\c1ccco1,51.3% (active),
COc1cc(CNCCc2ccc(S(N)(=O)=O)cc2)ccc1OCC(=O)NC(C)(C)C,-0.7% (inactive),
CC1=NOC(=O)/C1=C/c1ccc(O)cc1,0.5% (inactive),
Cc1ccc(/C=C2\SC(=S)N(C(Cc3ccccc3)C(=O)O)C2=O)cc1 (stereo unspecified),53.9% (active),
CCOC(=O)CNC(=O)CNC(=O)Cn1ccc2ccccc2c1=O,-0.8% (inactive),
CCCN1CCc2c(sc(NC(=S)NC(=O)c3ccccc3)c2C#N)C1,78.4% (active),
Cc1cc(N2C(=O)C(O)=C(C(=O)c3ccco3)C2c2ccc([N+](=O)[O-])cc2)no1 (stereo unspecified),1.4% (inactive),
COC(=O)c1ccccc1NC(=O)c1ccc2c(c1)OCCCO2,-0.4% (inactive),
CSc1ccccc1C(=O)NCC(c1ccco1)N(C)C (stereo unspecified),-2.2% (inactive),
COC(=O)Cc1cccc2c(=O)c3ccccc3oc12,-2% (inactive),
O=C(NCCSCc1c(F)cccc1Cl)c1ccco1,-1.3% (inactive),
O=C(CCCCCN1C(=O)c2ccccc2C1=O)Nc1ccc(C(=O)O)cc1,-1% (inactive),
O=C(O)C(c1ccccc1)N1C(=O)/C(=C\c2ccc(-c3ccccc3Cl)o2)SC1=S (stereo unspecified),94.5% (active),110
COc1ccc(OC)c(N=Cc2c(O)c3ccccc3oc2=O)c1,37.7% (inactive),
COc1ccc(OCC(=O)Nc2ccncc2)cc1,1.1% (inactive),
O=C(Nc1cccc(C(F)(F)F)c1)/C(=C/c1ccco1)NC(=O)c1cccs1,15.1% (inactive),
O=C(O)c1cc(-c2ccc(/C=C3/SC(=S)N(Cc4ccccc4)C3=O)o2)ccc1Cl,58.1% (active),
O=C(N/N=C/c1cc(Br)cc(Br)c1O)c1ccncc1,103% (active),59.2

SMILES,inhibition (at 20 µM),inhibition [1] [%]
N#C/C(=N\Nc1ccc(S(=O)(=O)N2CCc3ccccc32)cc1)C(N)=S,51.3% (active),
C=CCN1C(=O)/C(=C\C=C2\N(C)c3ccccc3C2(C)C)SC1=S,54.6% (active),
COc1cc([N+](=O)[O-])ccc1NC(=O)N1CCCCCC1,-0.4% (inactive),
O=C1/C(=C/C=C/c2ccco2)SC(=S)N1c1ccc(O)cc1,55.7% (active),
O=C1NN(c2ccccc2)C(=O)/C1=C\c1ccc(-c2cc([N+](=O)[O-])ccc2O)o1,53.6% (inactive),15
CC(C)c1ccc(C(=O)NCc2ccc(Cl)cc2)cc1,-2.4% (inactive),
O=c1[nH]c2c(cc1CNCCN1CCOCC1)c(-c1cccc(F)c1)nn2-c1ccccc1,-1.4% (inactive),
CC(C)c1onc(C(=O)NCCc2ccccc2)c1[N+](=O)[O-],-0.8% (inactive),
CC1=C(C(=O)Nc2ccc(C(=O)NC(C)c3ccccc3)cc2)SCCO1 (stereo unspecified),2.3% (inactive),
CCCCOc1ccc(-c2cc(C(F)(F)F)c(C#N)c(SCC(=O)O)n2)cc1,79.3% (active),
COc1cc(C=C(c2nc3ccccc3s2)c2nc3ccccc3s2)ccc1O,8.2% (inactive),
Clc1ccccc1Cn1c(/C=C/c2ccco2)nc2ccccc21,54.5% (inactive),0.3
COc1ccc(CNC(=O)Oc2ccccc2)cc1Cl,-0.6% (inactive),
Cc1cc(C)n(C(=O)c2ccc(Cl)c(F)c2F)n1,-0.2% (inactive),
CCC1=NN2C(=N)/C(=C\c3ccc(SCc4ccco4)o3)C(=O)N=C2S1,-2.8% (inactive),
O=C(COc1ncnc2ccccc12)Nc1cccc([N+](=O)[O-])c1,0.9% (inactive),
CCOC(=O)C1=C(C)C2C3C(=O)N(c4cc(C)ccc4C)C(=O)C3C1(C)C1C(=O)N(c3cc(C)ccc3C)C(=O)C21 (stereo unspecified),-0.1% (inactive),
O=C(O)C(Cc1ccccc1)N1C(=O)CCC1=O (stereo unspecified),-1.2% (inactive),
CCn1cc(C(=O)NCCc2ccccc2C)c(=O)c2ccc(C)nc21,-1.3% (inactive),
Cc1ccc(-n2c(=O)c3ccc(C(=O)NCc4ccco4)cc3n(Cc3ccccc3C#N)c2=O)cc1,-1.1% (inactive),
CCC(=O)Nc1cc(Cl)ccc1C(=O)O,-0.2% (inactive),
Cc1ccc(C2C3CSCC=C3C(C#N)=C(N)C2(C#N)C#N)cc1 (stereo unspecified),22.2% (inactive),
CCCCOc1ccc(Cc2n[nH]c(=S)n2N)cc1,-3.5% (inactive),

SMILES,inhibition (at 20 µM),inhibition [1] [%]
CSc1nc2ccccc2n1CC(=O)Nc1ccc(C)c(C)c1,0.9% (inactive),
O=C(CSc1nc2scc(-c3ccco3)c2c(=O)n1-c1ccccc1)N1CCOCC1,4.2% (inactive),
CC(C)N1C(=O)S/C(=C\c2ccc(-c3ccc(Cl)c(C(=O)O)c3)o2)C1=O,24.7% (inactive),
O=C(Nc1ccc(N2CCOCC2)cc1)C1(S(=O)(=O)c2ccccc2)CC1,-1.1% (inactive),
O=C(NC(Cc1ccccc1)C(=O)O)/C(=C\c1ccc(F)cc1)NC(=O)c1ccccc1 (stereo unspecified),12.8% (inactive),
COc1ccc(/C=C2/N=C(c3cccs3)OC2=O)cc1OC(C)C,106% (active),100
COc1ccc(OC)c(C2C3CN(C(C)C)CC=C3C(C#N)=C(N)C2(C#N)C#N)c1 (stereo unspecified),-0.5% (inactive),
S=c1[nH]nc(-c2ccco2)n1/N=C/C=C/c1ccco1,65.9% (active),
O=C(O)Cn1c2ccccc2c2ccccc21,-1% (inactive),
COC(=O)CN1C(=S)N(c2ccc(OC)cc2)C(=O)/C1=C/c1ccc(OC)cc1,-1.4% (inactive),
Cc1ccc(C(=O)C2=C(O)C(=O)N(Cc3ccco3)C2c2cccc(Cl)c2)o1 (stereo unspecified),25.7% (inactive),
O=C(/C=C/c1ccco1)Nc1ccccc1C(=O)O,58.3% (inactive),24.2
CC1=C(C#N)c2nc(N)c(C#N)c(C)c2/C1=C\c1ccc(C)cc1,15.6% (inactive),
CC(=O)NS(=O)(=O)c1ccc(N=c2ssc3c2-c2cc(C)ccc2NC3(C)C)cc1,46.9% (inactive),
CCOC(=O)Cn1c(=N)n(CCOc2ccc(F)cc2)c2ccccc21,0% (inactive),
COc1ccc(C)cc1NC(=O)c1ccccc1NS(=O)(=O)c1ccc(Cl)s1,60.5% (active),
CC1c2ccsc2CCN1S(=O)(=O)c1cccs1 (stereo unspecified),-1% (inactive),
O=C(O)CCN1C(=O)/C(=C/c2cn(-c3ccccc3)nc2-c2cccs2)SC1=S,90% (active),142
COc1ccc(OC)c(/C=c2\sc3nc(-c4cccs4)nn3c2=O)c1,60.9% (active),58
C=CCn1c(SC(C)C(=O)NCc2ccc3c(c2)OCO3)nnc1C1CCCCC1 (stereo unspecified),-0.3% (inactive),
O=c1c2cn[nH]c2[nH]c(=S)n1-c1ccccc1,1.4% (inactive),
CCS(=O)(=O)C1=NN2C(=N)/C(=C\c3ccc(OC(=O)c4ccco4)c(Br)c3)C(=O)N=C2S1,52.4% (active),
